MBD2 inh: blocks human MBD2 binding to methylated DNA | Q9UBB5 | TR-FRET, MBD2 binding to methylated oligonucleotide | inhibition, % at 4.4 µM | actives 0.31% (n = 370,000) | AID 686964; in the data active means inhibition above about 13%
UHRF1 binding: UHRF1 methyl-DNA binding inhibition. UHRF1 binding to methylated oligo, TR-FRET. inhibition, % at 4.4 µM. actives 0.75% (n = 370,000). AID 687016; in the data active means inhibition above about 21%;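 further: UHRF1 SRA domain binding a hemimethylated CpG hairpin DNA probe; 0% = median of test compound wells and 100% = reference inhibitor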
Neddyl block: blocks human cullin neddylation. TR-FRET cullin neddylation, biochemical. calls only at 25 µM. actives 0.58% (n = 360,000); in the data active means inhibition above about 36%
Target sequence (P61081 whole entry, looked up): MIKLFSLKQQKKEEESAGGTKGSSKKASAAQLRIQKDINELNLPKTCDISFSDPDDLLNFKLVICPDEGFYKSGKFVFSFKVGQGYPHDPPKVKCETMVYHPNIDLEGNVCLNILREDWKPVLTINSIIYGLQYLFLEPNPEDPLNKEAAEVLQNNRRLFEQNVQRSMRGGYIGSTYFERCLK
Target sequence (Q13564 whole entry, looked up): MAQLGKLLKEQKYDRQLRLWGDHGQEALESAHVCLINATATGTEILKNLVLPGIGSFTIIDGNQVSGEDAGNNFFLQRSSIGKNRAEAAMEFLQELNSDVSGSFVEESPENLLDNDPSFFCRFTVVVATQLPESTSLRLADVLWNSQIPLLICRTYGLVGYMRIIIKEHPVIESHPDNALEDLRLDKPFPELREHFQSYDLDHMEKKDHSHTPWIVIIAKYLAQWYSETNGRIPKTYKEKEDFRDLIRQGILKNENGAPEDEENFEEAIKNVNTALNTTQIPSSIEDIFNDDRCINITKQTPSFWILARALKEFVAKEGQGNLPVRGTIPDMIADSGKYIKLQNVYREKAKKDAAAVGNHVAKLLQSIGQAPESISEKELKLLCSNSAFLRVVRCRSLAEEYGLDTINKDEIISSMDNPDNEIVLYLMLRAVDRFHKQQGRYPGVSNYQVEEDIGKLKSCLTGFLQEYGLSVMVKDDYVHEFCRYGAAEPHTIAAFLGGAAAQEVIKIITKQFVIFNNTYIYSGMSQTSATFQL
proKLK7 act: activators of human kallikrein-7 zymogen; purified proKLK7, EDANS-DABCYL substrate fluorescence; 100% is mature enzyme control, 0% vehicle; activation, % at 7 µM; actives 0.9% (n = 370,000);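 active means activation above the mean of all tested compounds plus 3 SD, computed per campaign excluding outliers beyond control limits, cut at about 13% in these data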
LEDGF integ inh: blocks HIV-1 LEDGF/p75-dependent DNA integration; TR-FRET IN-LEDGF/p75 DNA integration, Eu/Cy5; inhibition, % at 3.7 µM; actives 0.64% (n = 370,000); AID 743269;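 active means inhibition above the screen-wide mean plus 3 SD, cut at about 13% in these data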;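 further: signal is the Cy5 over europium emission ratio at 671 and 618 nm; 0% = plate median of compound wells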
Rin1 Abl inh: inhibitors of human Rin1-Abl protein interaction | actives 0.4% (n = 360,000) | inhibition, % at 7.35 µM | P00519+Q13671 | TR-FRET Rin1/Abl binding, biochemical | AID 588664; in the data active means inhibition above about 5%, passing the limit was not always enough
KLK7 act conf: proKLK7 activation, confirmation; activation, % at 7 µM; shares compounds with proKLK7 act; AID 686949; purified proKLK7, EDANS-DABCYL substrate fluorescence; scaled: vehicle 0, mature enzyme 100; actives 68% (n = 3,200);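 active means activation, as change over the incubation, above the mean of all tested compounds plus 3 SD, cut at about 13% in these data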
EDANS interfere: counter-screen for kallikrein-7 activators: EDANS-DABCYL optical interference. shares compounds with proKLK7 act. EDANS-DABCYL substrate fluorescence interference, no enzyme, 4 h; solvent 0%, active enzyme control 100%. activation, % at 7 µM. actives 80% (n = 3,200);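 active means activation above the all-compound mean plus 3 SD, ignoring values outside control-based bounds, cut at about 4.8% in these data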;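 further: value is the 4 h activation minus the activation read at time zero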
K7 EDANS ctr: EDANS fluorescence interference in dose response, no enzyme | EDANS-DABCYL peptide fluorescence interference | shares compounds with proKLK7 act | EC50, µM | AID 720493 | actives 20% (n = 250);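 active means compounds that raise the fluorescence signal in this interference counterscreen, with EC50 at or below 10 µM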;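 further: intact quenched peptide substrate alone read at 355 nm excitation and 520 nm emission; signal is fluorescence gain from T0 to T4 after four hours at room temperature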
Numbers without * were called inactive. Only some compounds are listed: those with a hit (about 3.1% of all), similar ones and a draw of the others.

Screening C=CC[C@]1(O)C(=O)N(c2ccccc2)c2ccccc21 returned MBD2 inh 0.4, UHRF1 binding 2.7, proKLK7 act -0.3 and LEDGF integ inh -0.9.
Screening C[C@H]1CN([C@@H](C)CO)C(=O)CCCn2nncc2CO[C@H]1CN(C)C(=O)C1CC1 returned MBD2 inh 2.0, UHRF1 binding 14.5, Neddyl block inactive, proKLK7 act 0.3, LEDGF integ inh 0.7 and Rin1 Abl inh -2.1.
`O=C(N/N=C/c1ccoc1)c1cc(O)cc(O)c1` gave MBD2 inh 4.8, UHRF1 binding 28.5*, Neddyl block inactive, proKLK7 act -0.3, LEDGF integ inh 8.4 and Rin1 Abl inh 7.3.
For COc1cc2c(cc1OC)C(C1C(=O)CC(C)CC1=O)N(C(=O)CCl)CC2 (configuration not stated) the results were MBD2 inh -4.6, UHRF1 binding 32.0*, proKLK7 act 213.2*, LEDGF integ inh 1.7, Rin1 Abl inh 1.2, KLK7 act conf 8.8 and EDANS interfere 9.7*.
Screening Cc1cccc(C)c1OCc1cccc(C2Nc3ccccc3C(=O)N2Cc2ccco2)c1 (configuration not stated) returned MBD2 inh 2.8, UHRF1 binding -2.1 and LEDGF integ inh -2.2.
Screening O=C(c1ccco1)N1CCN(C(=O)c2cnn3c(C(F)(F)F)cc(-c4cccs4)nc23)CC1 returned MBD2 inh -3.2, UHRF1 binding 3.6, proKLK7 act 25.0*, LEDGF integ inh -1.7, Rin1 Abl inh -7.9, KLK7 act conf -3.6 and EDANS interfere 0.9.
`COc1ccc(C2C3=C(CC(C)(C)CC3=O)N(CCN3CCOCC3)C3=C2C(=O)CC(C)(C)C3)cc1` gave MBD2 inh 5.2, UHRF1 binding 2.9, proKLK7 act 12.6*, LEDGF integ inh -5.0, Rin1 Abl inh -5.9, KLK7 act conf 5.1 and EDANS interfere 14.9*.
`O=C1c2ccccc2NC(c2cccc(F)c2)N1Cc1ccccc1` (configuration not stated) gave MBD2 inh -0.4, UHRF1 binding 3.8, proKLK7 act 10.8, LEDGF integ inh -0.2 and Rin1 Abl inh 3.5.
`NC(=S)NN=C1C=CCCC1` gave MBD2 inh -2.1, UHRF1 binding -4.4, Neddyl block inactive, proKLK7 act 0.7, LEDGF integ inh -2.1 and Rin1 Abl inh -0.2.
CCCCn1c(=NC(=O)c2ccco2)c(C(=O)OCC)cc2c(=O)n3ccccc3nc21 was read as MBD2 inh -9.2, UHRF1 binding -8.6, proKLK7 act 50.0*, LEDGF integ inh 2.2, Rin1 Abl inh -5.0, KLK7 act conf 21.0* and EDANS interfere 21.4*.
O=C(Nc1cccc(C(F)(F)F)c1)Nc1nnc([C@@H]2C[C@H](O)[C@@H](CO)O2)s1 was read as MBD2 inh 1.5, UHRF1 binding -0.3, Neddyl block inactive, proKLK7 act -0.1, LEDGF integ inh 4.2 and Rin1 Abl inh -1.5.
For CCn1cnnc1SCC(=O)c1c(N)n(C2CC2)c(=O)[nH]c1=O the results were MBD2 inh -0.3, UHRF1 binding -0.9, Neddyl block inactive, proKLK7 act -1.0, LEDGF integ inh -2.5 and Rin1 Abl inh 1.8.
For COc1ccc(/C=C(/NC(=O)c2ccccc2)C(=O)N/N=C/c2sccc2C)cc1 the results were MBD2 inh -6.1, UHRF1 binding -4.9, Neddyl block inactive, proKLK7 act 24.4*, LEDGF integ inh -4.6, Rin1 Abl inh 0.1, KLK7 act conf 152.2* and EDANS interfere 121.6*.
`CC(=O)Nc1ccc(NC(=O)c2cc(=O)c3ccc(C)cc3o2)cc1` gave MBD2 inh -3.0, UHRF1 binding -4.3, Neddyl block inactive, proKLK7 act 15.3*, LEDGF integ inh -2.6, Rin1 Abl inh -4.5, KLK7 act conf 0.2 and EDANS interfere 0.5.
CC(=O)c1ccc(Sc2ccccc2N)c([N+](=O)[O-])c1 was read as MBD2 inh -0.9, UHRF1 binding -1.8, Neddyl block inactive, proKLK7 act 15.5*, LEDGF integ inh 0.2, Rin1 Abl inh -1.4, KLK7 act conf 6.8 and EDANS interfere 3.3.
CC(C)CN1C(=O)c2ccc(C(=O)Nc3ccccc3C(=O)O)cc2C1=O was read as MBD2 inh 7.0, UHRF1 binding 12.7, Neddyl block inactive, proKLK7 act 0.1, LEDGF integ inh 5.7 and Rin1 Abl inh -3.4.
COc1ccc(CNC(=O)C[C@H]2C[C@H](C(=O)N3CCCCC3)[C@@]3(C)c4[nH]c5ccc(Cl)cc5c4CCN3C2=O)cc1OC was read as MBD2 inh 11.1, UHRF1 binding 21.0*, Neddyl block inactive, proKLK7 act 1.1, LEDGF integ inh -3.8 and Rin1 Abl inh -0.2.
For Cc1c(O)c(CN2CCCCC2)cc2c3c(c(=O)oc12)CCC3 the results were MBD2 inh -0.7, UHRF1 binding -2.7, Neddyl block inactive, proKLK7 act 44.4*, LEDGF integ inh -0.7, Rin1 Abl inh -6.8, KLK7 act conf 72.9* and EDANS interfere 76.5*.
For Cc1cc(=O)oc2cc(O)cc(O)c12 the results were MBD2 inh 0.0, UHRF1 binding -3.2, proKLK7 act 65.8*, LEDGF integ inh 1.1, Rin1 Abl inh -3.7, KLK7 act conf 67.3* and EDANS interfere 76.4*.
Screening CC1=C(C#N)C(C)C2=C(CC(C)(C)CC2=O)N1 (configuration not stated) returned MBD2 inh -4.2, UHRF1 binding -2.2, proKLK7 act 16.2*, LEDGF integ inh 0.2, Rin1 Abl inh 1.3, KLK7 act conf 39.2* and EDANS interfere 40.4*.
`Cc1cccc(NC(=O)CN(C)S(=O)(=O)c2cccc3cccnc23)c1C` gave MBD2 inh 1.3, UHRF1 binding -0.4, Neddyl block inactive, proKLK7 act -0.1, LEDGF integ inh 1.4 and Rin1 Abl inh -2.3.
Screening Cc1cc(N2CCCC2)nc2ccc(NC(=S)NCCCN3CCC(C)CC3)cc12 returned MBD2 inh 7.8, UHRF1 binding 21.8*, Neddyl block inactive, proKLK7 act 14.8*, LEDGF integ inh -0.4, Rin1 Abl inh 1.7, KLK7 act conf 34.3* and EDANS interfere 45.0*.
Screening Cc1ccc(S(=O)(=O)NC(C)C(c2cccs2)N2CCN(C)CC2)cc1 (configuration not stated) returned MBD2 inh -6.7, UHRF1 binding -0.1, Neddyl block inactive, proKLK7 act -0.2, LEDGF integ inh 1.3 and Rin1 Abl inh 2.0.
CCOc1ccc(C2C(C(=O)OC)=CN(C(C)c3ccccc3)C=C2C(=O)OC)cc1 (configuration not stated) was read as MBD2 inh -0.5, UHRF1 binding -0.1, proKLK7 act -12.1, LEDGF integ inh 2.0 and Rin1 Abl inh 2.4.
